This is an account of results in PubChem BioAssay.

Test [1] can be described thus: inhibitors of TNFa-induced NFkB p65 translocation, primary screen, imaging, HUVEC, MLSMR starter and 10KST1 sets (AID 438;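 active = inhibition above 20% together with a positive visual image hit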;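 also: compound added about 3h40 before a 20 min TNFalpha stimulation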;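 as to inhibition: signal is the nuclear over cytoplasmic p65 intensity ratio per well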). Particulars: HUVEC TNFa-induced p65 nuclear translocation; cell count: measured here: nuclei count (cytotoxicity indicator), at 2.08 µM; inhibition: at 2 µM, stronger effect = higher value, 0% TNFa-plus-vehicle, 100% no-TNFa wells.
Test [2] is described as follows: inhibitors of mutant huntingtin aggregation, primary screen, imaging, exon1htt(103Q)mCFP cells, high-content imaging (AID 483;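 active = visual image review flags a hit and inhibition of aggregation exceeds 20%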;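 also: compound exposure lasted 3 days before fixation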;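 as to nuclei count: percent of the per-plate median nuclei count of sample wells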). Conditions: exon1htt(103Q)mCFP cell line, aggregate imaging, at 2 µM; inhibition of aggregation: stronger effect = higher value; nuclei count: measured here: cell count, toxicity.
Test [3] can be described thus: inhibitors of E-selectin induction by TNFa, primary screen, imaging, HUVEC, immunofluorescence, MLSMR starter and 10KST1 sets (AID 487;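 active = visually confirmed hit in the image check and inhibition above 20%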;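 as to inhibition: signal is fraction of cell area covered by stained E-selectin grains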;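 as to nuclei count: 100% = median nuclei count of all wells on the same plate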). Conditions: HUVEC TNFalpha-induced E-selectin immunofluorescence imaging, at 2 µM; inhibition: stronger effect = higher value; nuclei count: measured here: cell number, toxicity.
Test [4] concerns the target Voltage-gated potassium channel subunit beta-2 (Rattus norvegicus) (UniProt P62483). Nature of the test: KvBeta enzyme negative modulators, primary screen, biochemical, NADPH fluorescence (AID 622;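 active = fluorescence slope higher than the sample average by over 3 SD, cut at about -0.22 in these data, passing the limit was not always enough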;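 also: slope of raw intensity against log time taken from 70 to 1610 s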). Particulars: recombinant KvBeta, 4-cyanobenzaldehyde reduction, at 10 µM, stronger effect = higher value.
For test [5] the target is unchanged. Nature of the test: KvBeta positive modulators, primary screen, biochemical, NADPH fluorescence (AID 623).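 Also: fluorescence intensity change per second fitted from 20 to 320 s.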 Conditions: Recombinant KvBeta, NADPH fluorescence decrease slope, 10 min; at 10 µM; stronger effect = lower value.
Test [6] concerns the target Alpha-2C adrenergic receptor (Homo sapiens) (UniProt P18825). Nature of the test: modulators of alpha2C/GIRK thallium flux, primary screen, cell-based, HEK293 alpha2C/GIRK1/2 (AID 624;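 active = fluorescence slope after compound addition differing from the mean of all screened samples at 99.7% confidence, in either direction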;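 also: slope of fluorescence ratio to pre-addition baseline per second over 15 to 24 s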). Conditions: thallium flux BTC fluorescence, at 10 µM, actives lie on both sides.
Test [7] in a line: inhibitors of Sendai virus-induced IRF3 signaling, primary screen, TLR/RLR signaling modifier project, cell-based, Sendai virus stimulus, luciferase, 10K MLSCN set (AID 602276;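 active = inhibition at or above 50% at 10 µM; inactive = inhibition below 50%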;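 also: firefly luciferase from ISG56 promoter only with Renilla not read in this screen; 0% = Sendai virus plus DMSO and 100% = medium plus DMSO without virus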). Particulars: HEK293 RL24 IRF3 luciferase reporter, at 10 µM, stronger effect = higher value. (In general: In a reporter assay the amount or activity of a reporter protein is the signal.)
Test [8] can be described thus: inhibitors of poly I:C-induced TLR3 signaling, primary screen, cell-based, poly I:C stimulus, luciferase, 10K MLSCN set (AID 602277;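 active = inhibition of the reporter signal at or above 50%; inactive = inhibition below 50%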). Particulars: HEK293-TLR3 RL24 IRF3 luciferase reporter, at 10 µM, stronger effect = higher value.

Calls of active or inactive are those of the source.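 The calls were made as follows, unless noted: active = NADPH fluorescence slope more negative than the mean of all samples by about 3 SD, 99.7% confidence; inactive = the rest.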

What is called inhibition is the drop in the measured response relative to a control, in per cent.

Voltage-gated potassium channel subunit beta-2 (Rattus norvegicus), sequence (P62483 whole entry, looked up): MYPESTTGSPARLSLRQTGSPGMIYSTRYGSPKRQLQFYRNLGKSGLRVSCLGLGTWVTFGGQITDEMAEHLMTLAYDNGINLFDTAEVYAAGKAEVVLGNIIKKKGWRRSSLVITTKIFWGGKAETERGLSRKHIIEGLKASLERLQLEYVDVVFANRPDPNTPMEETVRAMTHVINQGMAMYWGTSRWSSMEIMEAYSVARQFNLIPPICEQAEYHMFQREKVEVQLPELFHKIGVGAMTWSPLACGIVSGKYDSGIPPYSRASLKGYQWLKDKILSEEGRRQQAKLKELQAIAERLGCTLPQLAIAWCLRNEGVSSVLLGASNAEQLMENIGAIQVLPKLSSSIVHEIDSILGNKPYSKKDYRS
Alpha-2C adrenergic receptor (Homo sapiens), sequence (P18825 whole entry, looked up): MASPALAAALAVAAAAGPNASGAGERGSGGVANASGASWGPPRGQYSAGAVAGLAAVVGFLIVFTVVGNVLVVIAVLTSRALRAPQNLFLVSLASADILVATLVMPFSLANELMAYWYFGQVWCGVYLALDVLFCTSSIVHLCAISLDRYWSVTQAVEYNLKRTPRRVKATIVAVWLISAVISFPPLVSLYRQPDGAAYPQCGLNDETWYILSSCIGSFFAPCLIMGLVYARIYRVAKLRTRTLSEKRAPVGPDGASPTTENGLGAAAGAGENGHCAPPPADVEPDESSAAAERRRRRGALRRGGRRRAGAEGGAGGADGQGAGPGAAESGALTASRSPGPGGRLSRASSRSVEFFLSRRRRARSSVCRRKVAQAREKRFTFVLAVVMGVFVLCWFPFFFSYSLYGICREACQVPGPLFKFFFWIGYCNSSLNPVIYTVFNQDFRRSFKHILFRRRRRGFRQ

As for `O=C1CCCC2=C1C(c1cccs1)n1nc(SCc3ccccc3F)nc1N2` (centres undefined), the cell count in test [1] is 694. Further, the inhibition is 8.6% (inactive) in test [1], -30.7% (inactive) in test [3], -24.2% (inactive) in test [7] and -0.597% (inactive) in test [8]. In addition, the inhibition of aggregation in test [2] was 16.5% (inactive). Besides, the nuclei count in test [2] came to 109%; in test [3] it was 79.7%. In addition, the fluorescence slope in test [4] was -0.505 (inactive). Moreover, in test [5], the NADPH fluorescence slope is 3.2e-05 (inactive). Also, the slope in test [6] is 0.00593 (inactive).

As for `O=C(Nc1cccnc1)c1cccc(NC(=O)c2ccco2)c1`, in test [1], the cell count was found to be 350. Also, the inhibition in test [1] was 1.5% (inactive); in test [3] it was 13.4% (inactive); in test [7], 16.9% (inactive); in test [8] it was 22.4% (inactive). Further, the inhibition of aggregation in test [2] is -3.4% (inactive). Further, the nuclei count was 104% in test [2] and 115% in test [3]. In addition, the fluorescence slope in test [4] was -0.446 (inactive). The NADPH fluorescence slope in test [5] was 6.3e-05 (inactive). For the same compound, the slope in test [6] was 0.00622 (inactive).

With `O=C(Cn1c(-c2cncs2)nc2ccccc21)NC1CCCC1`, in test [1], the cell count was 700. In addition, the inhibition in test [1] was -12.4% (inactive); in test [3], -9.6% (inactive); in test [7], 0.467% (inactive); in test [8] it was 16.2% (inactive). In addition, the inhibition of aggregation in test [2] is 0% (inactive). Further, the nuclei count came to 114% in test [2] and 109% in test [3]. Moreover, the fluorescence slope in test [4] was -0.31 (inactive). For the same compound, the NADPH fluorescence slope in test [5] is -4.5e-05 (inactive). The slope in test [6] is 0.00471 (inactive).

For `N#Cc1c(NC(=O)c2ccc(Br)o2)n(-c2ccccc2)c2nc3ccccc3nc12`, the cell count in test [1] was determined as 275. The inhibition was -1.4% (inactive) in test [1], -63.2% (inactive) in test [3], 19.9% (inactive) in test [7] and 18.8% (inactive) in test [8]. In test [2], the inhibition of aggregation was 14.7% (inactive). For the same compound, the nuclei count is 97.4% in test [2] and 104% in test [3]. Further, the fluorescence slope in test [4] was -0.502 (inactive). Moreover, in test [5], the NADPH fluorescence slope was -2e-05 (inactive). In addition, the slope in test [6] was 0.0121 (active).

For the compound `Nc1nc(SCc2nc3scc(-c4cccs4)c3c(=O)[nH]2)n[nH]1`, the cell count in test [1] amounted to 473. Also, the inhibition was 3.8% (inactive) in test [1], -112% (inactive) in test [3], 1.51% (inactive) in test [7] and 4.54% (inactive) in test [8]. Besides, the inhibition of aggregation in test [2] was 10.7% (inactive). Also, the nuclei count worked out at 103% in test [2] and 116% in test [3]. Besides, the fluorescence slope in test [4] is -0.432 (inactive). The NADPH fluorescence slope in test [5] was 8.2e-06 (inactive). In addition, the slope in test [6] was 0.00447 (inactive).

Take `CCOc1ccc(N2CC(C(=O)Nc3ccccc3OC)CC2=O)cc1` (centres undefined): the cell count in test [1] is 663. The inhibition was -3.4% (inactive) in test [1], -21.8% (inactive) in test [3], 5.76% (inactive) in test [7] and -2.71% (inactive) in test [8]. Besides, the inhibition of aggregation in test [2] was -8.5% (inactive). Also, the nuclei count in test [2] came out at 89%; in test [3], 126%. In addition, the fluorescence slope in test [4] is -0.404 (inactive). In addition, the NADPH fluorescence slope in test [5] was 2.8e-05 (inactive). Also, the slope in test [6] is 0.00536 (inactive).

Take `O=C(Nc1ccc2c(c1)OCCO2)C1CCCN1S(=O)(=O)c1cccc2cccnc12` (centres undefined): the cell count in test [1] turned out to be 743. The inhibition in test [1] was 4.4% (inactive); in test [3], -42.2% (inactive); in test [7], 3.98% (inactive); in test [8], 22.9% (inactive). In test [2], the inhibition of aggregation was 4.5% (inactive). In addition, the values for the nuclei count in test [2] and in test [3] were 128% and 106%, respectively. For the same compound, in test [4], the fluorescence slope is -0.537 (inactive). The NADPH fluorescence slope in test [5] is -4.4e-05 (inactive). Besides, in test [6], the slope was 0.00567 (inactive).

With `COc1ccccc1-n1c(=O)[nH]c2c(C(N)=O)nc(-c3cccnc3)nc21`, the cell count in test [1] worked out at 679. Also, the inhibition is -5.2% (inactive) in test [1], -19.1% (inactive) in test [3], 15.6% (inactive) in test [7] and -10.2% (inactive) in test [8]. In addition, the inhibition of aggregation in test [2] was -20.4% (inactive). The values for the nuclei count in test [2] and in test [3] were 101% and 104%, respectively. In addition, in test [4], the fluorescence slope is -0.516 (inactive). Moreover, the NADPH fluorescence slope in test [5] was -3.5e-06 (inactive). Also, the slope in test [6] was 0.00612 (inactive).

Take `O=C1CCc2cc(S(=O)(=O)N3CCC(C(=O)NCc4ccccn4)CC3)ccc2N1`: in test [1], the cell count was determined as 599. Also, the inhibition is 0% (inactive) in test [1], -26.3% (inactive) in test [3], 13.9% (inactive) in test [7] and 14.7% (inactive) in test [8]. Moreover, in test [2], the inhibition of aggregation is 32.3% (inactive). Moreover, the nuclei count in test [2] turned out to be 115%; in test [3], 110%. For the same compound, in test [4], the fluorescence slope is -0.578 (inactive). Further, the NADPH fluorescence slope in test [5] was 1.3e-05 (inactive). Moreover, the slope in test [6] is 0.00666 (inactive).
